According to PubChem BioAssay (EPA / NIEHS):
Inconclusive results are not listed. Active and inactive are the calls of the source. Rule for the calls, unless noted: active = hit-call score of the fitted dose curve at least 0.9, where 1 is the maximum; inconclusive = response in the unintended direction; inactive = score below 0.9.

Experiments:
[1] = CCTE_Simmons_CellTiterGLO_HEK293T: Viability Assessment in CCTE's Assays for Thyroperoxidase (TPO) Inhibition, Simmons Lab (AID 2283665);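 for AC50: cells exposed to compound for 24 h before readout; actives reduce ATP signal below DMSO vehicle meaning cytotoxicity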
In short: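 HEK293T, 10 000 cells/well, DMEM + 1% FBS; 8-pt titration 5 nM–87.5 uM [final], 0.5% DMSO; 24 hr, 37C, 5% CO2; CellTiter-Glo luminescence; n=3 biological replicates.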

[2] = Tanguay_ZF_120hpf_TR_legacy: (Legacy) Oregon State University Tanguay Lab 120 Hour Post-fertilization zebrafish Assay for Touch Response (AID 2283667)
In short: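 Tropical 5D wild-type zebrafish embryos were exposed statically in sealed, foil-covered plates at 28C until 120 hpf, with 0.64% (vol/vol) final DMSO. Touch response was scored as present or absent; embryos that died were not scored.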

[3] = read-out: Cytochrome P450 (CYP24A1_1), CYP24A1 (gene 1591); assay: LTEA_HepaRG_CYP24A1_1: Life Technologies and Expression Analysis (LTEA) Assay for Cytochrome P450 (CYP24A1_1) using HepaRG (AID 2283671; active = hit-call score of the fitted dose curve at least 0.9, where 1 is the maximum; inactive = score below 0.9); conditions: mRNA level, 48 h; actives raise or lower the signal
In short: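 HepaRG, 48 h exposure, 8-pt half-log series from 100 uM in 0.5% DMSO, duplicates. Readout: TaqMan qRT-PCR of CYP24A1 mRNA, housekeeping-normalized (ACTB/GAPDH/POLR2A). Bidirectional curve fit vs DMSO baseline.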

[4] = CCTE_Padilla_ZF_144hpf_TERATOSCORE: (Legacy) CCTE's 144 Hour Post-fertilization zebrafish Assay Teratoscore, Padilla Lab (AID 2283679; active = hit-call score of the fitted dose curve at least 0.9, where 1 is the maximum; inactive = score below 0.9;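 note: zebrafish embryos with chorions exposed by immersion from 6-8 hpf to 5 dpf with daily renewal; teratogenicity score from eye scoring of death hatching and malformations at 144 hpf; higher score means more developmental defects relative to DMSO baseline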)
In short: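 Larvae scored by eye at 144 hpf for death, hatching and malformations after a day in clean Hanks'. Before that, daily-renewed exposure at 80 uM (0.4% DMSO, 26C) from roughly 6-8 hpf through 5 dpf, 4 embryos per chemical.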

[5] = read-out: alkyl and aryl transferase (GSTA2), GSTA2 (gene 2939); assay: CLD_GSTA2_6hr: CellzDirect (CLD) Gene Expression Assay for alkyl and aryl transferase (GSTA2) at 6 hours (AID 2283666)
In short: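 Primary human hepatocytes from two donor preparations were dosed daily with fresh compound at multiple concentrations, 0.2% DMSO vehicle. GSTA2 mRNA was measured at 6 hours by qNPA chemiluminescence; induction fitted relative to DMSO, with cytotoxicity flagged morphologically.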

[6] = read-out: organic anion transporter (SLCO1B1), SLCO1B1 (gene 10599); assay: CLD_SLCO1B1_6hr: CellzDirect (CLD) Gene Expression Assay for organic anion transporter (SLCO1B1) at 6 hours (AID 2283668);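 note: active means mRNA induction above DMSO baseline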
In short: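 Primary human hepatocytes dosed daily with test chemicals (multiple concentrations) in 0.2% DMSO vehicle; harvested at 6 h. SLCO1B1 mRNA quantified by qNPA chemiluminescence, fitted as gain-of-signal versus DMSO; cytotoxicity from phase-contrast morphology flagged alongside.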

[7] = read-out: sulfotransferase (SULT2A), SULT2A1 (gene 6822); assay: CLD_SULT2A_6hr: CellzDirect (CLD) Gene Expression Assay for sulfotransferase (SULT2A) at 6 hours (AID 2283669);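 note: hits raise transcript level above the DMSO vehicle baseline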
In short: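 Primary human hepatocytes from two donor preparations were dosed daily with chemicals or 0.2% DMSO and harvested at 6 h. Transcript induction read by qNPA chemiluminescence, fitted for gain of signal relative to DMSO; morphology-based cytotoxicity annotated.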

[8] = read-out: glucuronosyltransferase (UGT1A1), UGT1A1 (gene 54658); assay: CLD_UGT1A1_6hr: CellzDirect (CLD) Gene Expression Assay for glucuronosyltransferase (UGT1A1) at 6 hours (AID 2283672)
In short: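 Primary human hepatocytes from two donor preparations, dosed with fresh solutions in 0.2% DMSO, harvested at 6 h. UGT1A1 mRNA measured by qNPA chemiluminescence; induction fitted upward versus DMSO.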

[9] = read-out: xenobiotic metabolism (CYP1A1), CYP1A1 (gene 1543); assay: CLD_CYP1A1_24hr: CellzDirect (CLD) Gene Expression Assay for xenobiotic metabolism (CYP1A1) at 24 hours (AID 2283673);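 note: CYP1A1 mRNA level by quantitative nuclease protection with chemiluminescence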
In short: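 Primary human hepatocytes dosed daily with fresh solutions in 0.2% DMSO vehicle. mRNA measured at 24 h by quantitative nuclease protection assay with chemiluminescence; gain-of-signal fit versus DMSO, with morphology-based cytotoxicity flags.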

[10] = CLD_ACTIN_6hr: CellzDirect (CLD) Gene Expression Assay for Baseline Control (Actin) at 6 hours (AID 2283676);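 note: active means increased actin mRNA relative to DMSO vehicle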
In short: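 Primary human hepatocytes dosed with fresh chemical solutions (vehicle 0.2% DMSO), harvested at 6 h. Actin mRNA quantified by quantitative nuclease protection assay with chemiluminescent read-out, as background control relative to DMSO.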

[11] = read-out: Glyceraldehyde-3-phosphate dehydrogenase (Homo sapiens) (UniProt P04406); assay: CLD_GAPDH_6hr: CellzDirect (CLD) Gene Expression Assay for Baseline Control (Glyceraldehyde 3-phosphate dehydrogenase) at 6 hours (AID 2283681);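 note: active means increased signal relative to DMSO vehicle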
In short: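 Primary human hepatocytes from two donor preparations, dosed at multiple concentrations with 0.2% DMSO vehicle; GAPDH mRNA measured 6 h after dosing by chemiluminescent quantitative nuclease protection assay (qNPA) on denatured lysates. Serves as background control; cytotoxicity annotated by morphology.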

[12] = read-out: xenobiotic metabolism (CYP1A2), CYP1A2 (gene 1544); assay: CLD_CYP1A2_24hr: CellzDirect (CLD) Gene Expression Assay for xenobiotic metabolism (CYP1A2) at 24 hours (AID 2283683)
In short: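 Primary human hepatocytes from two donor preparations dosed daily with multiple concentrations of chemical, 0.2% DMSO vehicle. CYP1A2 mRNA at 24 h quantified by qNPA chemiluminescence; gain of signal analyzed relative to DMSO. Cytotoxicity flagged by phase-contrast morphology.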

[13] = read-out: ABC Transporter (ABCB1), ABCB1 (gene 5243); assay: CLD_ABCB1_24hr: CellzDirect (CLD) Gene Expression Assay for ABC Transporter (ABCB1) at 24 hours (AID 2283684)
In short: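 Primary human hepatocytes, two donor preparations, dosed daily with fresh solutions; vehicle 0.2% DMSO; harvested at 24 h. ABCB1 mRNA measured by quantitative nuclease protection assay (chemiluminescence); morphology-based cytotoxicity annotated.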

[14] = read-out: ABC Transporter (ABCB11), ABCB11 (gene 8647); assay: CLD_ABCB11_6hr: CellzDirect (CLD) Gene Expression Assay for ABC Transporter (ABCB11) at 6 hours (AID 2283675);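 note: hits raise ABCB11 mRNA level so AC50 marks induction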
In short: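 Human primary hepatocytes (two donor preparations) given fresh chemical daily at multiple concentrations, vehicle 0.2% DMSO. ABCB11 mRNA induction measured 6 h after dosing by qNPA chemiluminescence versus DMSO; cytotoxicity annotated from morphology.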

[15] = read-out: Cytochrome P450 2B6 (Homo sapiens) (UniProt P20813); assay: CLD_CYP2B6_6hr: CellzDirect (CLD) Gene Expression Assay for xenobiotic metabolism (CYP2B6) at 6 hours (AID 2283677);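 note: actives raise CYP2B6 transcript above DMSO baseline so AC50 marks an inducer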
In short: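 Primary human hepatocytes dosed with chemicals at multiple concentrations, vehicle 0.2% DMSO; CYP2B6 mRNA induction measured 6 h after dosing by quantitative nuclease protection assay with chemiluminescence, gain of signal fitted relative to DMSO.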

[16] = read-out: Cytochrome P450 3A4 (Homo sapiens) (UniProt P08684); assay: CLD_CYP3A4_6hr: CellzDirect (CLD) Gene Expression Assay for xenobiotic metabolism (CYP3A4) at 6 hours (AID 2283680)
In short: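 Primary human hepatocytes (two donor preparations) dosed; CYP3A4 mRNA harvested at 6 h and quantified by qNPA chemiluminescence. Gain of signal fitted against 0.2% DMSO vehicle; cytotoxicity flagged by phase-contrast morphology.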

[17] = read-out: Cytochrome P450 2C19 (Homo sapiens) (UniProt P33261); assay: CLD_CYP2C19_6hr: CellzDirect (CLD) Gene Expression Assay for xenobiotic metabolism (CYP2C19) at 6 hours (AID 2283678)
In short: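 Primary human hepatocytes from two donor preparations were dosed daily, with 0.2% DMSO as vehicle, and harvested 6 h after dosing. CYP2C19 mRNA induction was measured by qNPA chemiluminescence and fitted as gain of signal against DMSO.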

[18] = read-out: HMG-CoA synthase (HMGCS2), HMGCS2 (gene 3158); assay: CLD_HMGCS2_6hr: CellzDirect (CLD) Gene Expression Assay for HMG-CoA synthase (HMGCS2) at 6 hours (AID 2283682);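 note: actives raise HMGCS2 transcript above the 0.2% DMSO vehicle baseline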
In short: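 Primary human hepatocytes dosed daily with fresh chemical, 0.2% DMSO vehicle; HMGCS2 mRNA measured at 6 h by qNPA chemiluminescence. Gain of signal fitted against DMSO; cytotoxicity flagged from phase-contrast morphology.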

[19] = CLD_ACTIN_24hr: CellzDirect (CLD) Gene Expression Assay for Baseline Control (Actin) at 24 hours (AID 2283670)
In short: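 Primary human hepatocytes dosed over multiple concentrations with 0.2% DMSO vehicle; actin mRNA measured at 24 h by qNPA chemiluminescence. Background control endpoint, fitted as gain of signal versus DMSO.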

[20] = read-out: ABC Transporter (ABCB11), ABCB11 (gene 8647); assay: CLD_ABCB11_24hr: CellzDirect (CLD) Gene Expression Assay for ABC Transporter (ABCB11) at 24 hours (AID 2283674; active = hit-call score of the fitted dose curve at least 0.9, where 1 is the maximum; inactive = score below 0.9)
In short: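 Primary human hepatocytes were dosed daily for two days, with 0.2% DMSO vehicle. ABCB11 mRNA induction was measured at 24 hours by quantitative nuclease protection assay with chemiluminescence. Gain of signal was fitted relative to DMSO.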

Sequence of Cytochrome P450 3A4 (Homo sapiens) (P08684 whole entry, looked up): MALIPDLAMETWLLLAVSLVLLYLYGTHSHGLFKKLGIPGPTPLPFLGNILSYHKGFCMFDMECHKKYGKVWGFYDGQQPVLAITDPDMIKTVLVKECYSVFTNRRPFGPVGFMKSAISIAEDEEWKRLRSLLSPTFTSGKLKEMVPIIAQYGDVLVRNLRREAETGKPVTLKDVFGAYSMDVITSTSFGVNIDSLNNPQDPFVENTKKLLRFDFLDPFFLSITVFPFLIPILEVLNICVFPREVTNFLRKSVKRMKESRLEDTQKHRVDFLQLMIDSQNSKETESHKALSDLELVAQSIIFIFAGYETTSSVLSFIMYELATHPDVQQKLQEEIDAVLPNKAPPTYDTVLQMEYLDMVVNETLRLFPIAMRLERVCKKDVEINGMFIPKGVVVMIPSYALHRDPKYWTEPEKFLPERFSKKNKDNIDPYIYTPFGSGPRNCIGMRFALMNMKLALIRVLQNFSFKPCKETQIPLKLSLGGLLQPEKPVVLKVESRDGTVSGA
Sequence of Glyceraldehyde-3-phosphate dehydrogenase (Homo sapiens) (P04406 whole entry, looked up): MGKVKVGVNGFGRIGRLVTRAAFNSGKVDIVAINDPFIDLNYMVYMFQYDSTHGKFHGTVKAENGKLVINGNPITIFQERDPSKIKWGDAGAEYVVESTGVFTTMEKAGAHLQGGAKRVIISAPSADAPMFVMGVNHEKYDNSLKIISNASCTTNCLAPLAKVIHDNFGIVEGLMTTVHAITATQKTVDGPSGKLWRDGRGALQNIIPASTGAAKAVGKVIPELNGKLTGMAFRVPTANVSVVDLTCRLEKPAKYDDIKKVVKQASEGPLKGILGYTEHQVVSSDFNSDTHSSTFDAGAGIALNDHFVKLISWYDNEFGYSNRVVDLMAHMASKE
Sequence of Cytochrome P450 2C19 (Homo sapiens) (P33261 whole entry, looked up): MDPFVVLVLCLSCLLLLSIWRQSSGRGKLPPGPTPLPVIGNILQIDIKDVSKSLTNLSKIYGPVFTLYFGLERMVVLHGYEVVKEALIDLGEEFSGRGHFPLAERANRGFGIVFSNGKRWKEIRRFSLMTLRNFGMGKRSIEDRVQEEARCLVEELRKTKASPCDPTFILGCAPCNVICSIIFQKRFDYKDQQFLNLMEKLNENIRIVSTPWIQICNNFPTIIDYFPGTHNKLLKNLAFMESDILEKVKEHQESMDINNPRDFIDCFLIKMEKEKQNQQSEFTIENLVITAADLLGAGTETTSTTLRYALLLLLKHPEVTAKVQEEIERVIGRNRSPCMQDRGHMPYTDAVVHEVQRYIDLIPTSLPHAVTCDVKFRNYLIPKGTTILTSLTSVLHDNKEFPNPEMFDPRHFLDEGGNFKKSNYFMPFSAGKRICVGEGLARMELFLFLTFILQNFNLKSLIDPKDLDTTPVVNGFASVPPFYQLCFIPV

Sc1ccccc1
outcome [1]: inactive

O=C(O)C(F)(F)C(F)(F)C(F)(F)C(F)(F)C(F)(F)C(F)(F)C(F)(F)C(F)(F)C(F)(F)F
AC50 [1]: 38.3 µM (active)
outcome [2]: inactive
outcome [3]: inactive

c1ccc(-c2ccccc2)cc1
AC50 [1]: 34.5 µM (active)
outcome [2]: inactive

Cc1ccccc1[N+](=O)[O-]
outcome [2]: inactive

CC(C)(c1ccccc1)c1ccc(O)cc1
AC50 [1]: 12.2 µM (active)
outcome [2]: inactive
AC50 [4]: 4.83 µM (active)

CCC(=O)O[C@H]1CC[C@H]2[C@@H]3CCC4=CC(=O)CC[C@]4(C)[C@H]3CC[C@]12C
AC50 [1]: 9.47 µM (active)
outcome [2]: inactive

O=C(NC(=O)c1c(F)cccc1F)Nc1cc(Cl)c(OC(F)(F)C(F)F)c(Cl)c1
outcome [1]: inactive
outcome [2]: inactive

COS(=O)(=O)OC
outcome [1]: inactive
outcome [2]: inactive
outcome [3]: inactive

Cc1ccc(O)c(C)c1
outcome [1]: inactive
outcome [2]: inactive

Oc1c(Cl)c(Cl)c(Cl)c(Cl)c1Cl
outcome [1]: inactive
outcome [2]: inactive

Cc1ccccc1CO[C@@H]1C[C@@]2(C(C)C)CC[C@]1(C)O2
AC50 [1]: 21.6 µM (active)
outcome [5]: inactive
outcome [2]: inactive
outcome [6]: inactive
outcome [7]: inactive
outcome [8]: inactive
outcome [9]: inactive
outcome [10]: inactive
outcome [11]: inactive
AC50 [12]: 16.5 µM (active)
outcome [13]: inactive

C[C@]12CCC(=O)C=C1CC[C@@H]1[C@@H]2CC[C@]2(C)C(=O)CC[C@@H]12
outcome [1]: inactive
AC50 [2]: 26.8 µM (active)

Oc1ccc(C(c2ccc(O)cc2)(C(F)(F)F)C(F)(F)F)cc1
AC50 [1]: 11 µM (active)
AC50 [2]: 52.8 µM (active)

CCOP(=S)(OCC)SCSC(C)(C)C
AC50 [1]: 20.9 µM (active)
outcome [2]: inactive

CCC(C)(CC)c1cc(NC(=O)c2c(OC)cccc2OC)on1
outcome [5]: inactive
outcome [2]: inactive
outcome [6]: inactive
outcome [7]: inactive
outcome [8]: inactive
AC50 [9]: 20 µM (active)
outcome [14]: inactive
outcome [10]: inactive
AC50 [15]: 0.116 µM (active)
AC50 [16]: 0.0356 µM (active)
outcome [11]: inactive
AC50 [12]: 8.57 µM (active)
outcome [13]: inactive

O=C(O)C(F)(F)C(F)(F)C(F)(F)C(F)(F)C(F)(F)C(F)(F)C(F)(F)C(F)(F)F
AC50 [1]: 21.8 µM (active)
outcome [2]: inactive

CC(C)C(=O)OCC(C)(C)C(OC(=O)C(C)C)C(C)C (centres undefined)
outcome [2]: inactive

CCCCCCCCCC[N+](C)(C)CCCCCCCCCC
AC50 [1]: 3.92 µM (active)
outcome [2]: inactive

ClC1=C(Cl)[C@]2(Cl)[C@@H]3[C@@H](Cl)[C@H]4O[C@H]4[C@@H]3C1(Cl)C2(Cl)Cl
outcome [2]: inactive

Cc1cccc(C)c1N
outcome [2]: inactive

CC(c1ccc(O)cc1)(c1ccc(O)cc1)c1ccc(O)cc1
AC50 [1]: 36.9 µM (active)

CCCCCCCCOC(=O)c1ccccc1C(=O)OCCCCCCCC
outcome [1]: inactive
outcome [2]: inactive

CCNc1nc(NC(C)C)nc(SC)n1
outcome [5]: inactive
outcome [2]: inactive
outcome [7]: inactive
outcome [8]: inactive
AC50 [9]: 3.97 µM (active)
outcome [10]: inactive
AC50 [15]: 1 µM (active)
outcome [17]: inactive
AC50 [4]: 149 µM (active)
AC50 [16]: 1.79 µM (active)
outcome [11]: inactive
outcome [18]: inactive
AC50 [12]: 1.29 µM (active)
outcome [13]: inactive

CCC(C)(c1ccc(O)cc1)c1ccc(O)cc1
AC50 [1]: 37.4 µM (active)
AC50 [2]: 42.4 µM (active)

Nc1ccc(-c2ccc(N)cc2)cc1
outcome [2]: inactive

Clc1ccc(C(Cl)(Cl)Cl)cc1
outcome [1]: inactive
outcome [2]: inactive

CN(C)c1nc(=O)n(C2CCCCC2)c(=O)n1C
outcome [5]: inactive
outcome [7]: inactive
outcome [19]: inactive
outcome [8]: inactive
outcome [10]: inactive
outcome [15]: inactive
outcome [16]: inactive
outcome [11]: inactive
outcome [18]: inactive
outcome [12]: inactive
outcome [13]: inactive

COc1ccc(O)c(C(C)(C)C)c1
AC50 [1]: 60.5 µM (active)
outcome [2]: inactive

CCCCCCCCCc1ccc(O)cc1
AC50 [1]: 15.7 µM (active)
outcome [2]: inactive
outcome [3]: inactive

CCSC(=O)N(CC)C1CCCCC1
outcome [6]: inactive
outcome [19]: inactive
outcome [8]: inactive
outcome [20]: inactive
outcome [14]: inactive
outcome [10]: inactive
AC50 [15]: 3.97 µM (active)
outcome [17]: inactive
outcome [16]: inactive
outcome [12]: inactive
outcome [13]: inactive

CC1=C2C[C@H]3[C@@H](CC=C4C[C@@H](O)CC[C@@]43C)[C@@H]2CC[C@]12O[C@@H]1C[C@H](C)CN[C@H]1[C@H]2C
outcome [3]: inactive

Clc1ccc(Cl)cc1
outcome [3]: inactive
